From PubChem BioAssay AID2825 (Sanford-Burnham Center for Chemical Genomics, 2010) come the findings set out here.

The structures appear in SMILES notation. Hit rate of the full screen: of about 330,000 compounds, about 1,300 (0.39%) were called active. The sample holds actives, similar compounds and a random draw of the others, so the mix is not that of the screen.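 Rule for the calls: active = inhibition of 50% or more; inactive = inhibition below 50%.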

The nature of the test: NALP3 inflammasome inhibitors in reconstituted yeast, primary screen, luminescence, uHTS (AID 2825).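 Note: plate controls were induced DMSO wells for no effect and uninduced yeast grown without galactose for full effect.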 To be noted: Yeast reconstituted NLRP3/ASC/caspase-1, beta-gal luminescence, 24 h; at 10 µM; hits give high values.
As for `COc1ccc(-c2oc(/N=C/N3CCCC3)c(C#N)c2-c2ccc(OC)cc2)cc1`, the inhibition was 15.6% (inactive).

Consider `CC(C)Cc1cc(C(=O)Nc2cc(Br)ccc2O)no1`, for which the inhibition was 29.5% (inactive).

For `C[C@@H]1C[C@@H]2O[C@H]2/C=C\C=C\C(=O)Cc2c(Cl)c(O)cc(O)c2C(=O)O1`, the inhibition is 53.1% (active).

On to `Cc1ccccc1N1CCN(S(=O)(=O)c2ccc3ccccc3c2)CC1`, for which the inhibition is 2.32% (inactive).

For `CC(NC(=O)COC(=O)CCC(=O)c1ccc(Cl)cc1)c1ccccc1` (stereo not drawn), the inhibition was 6.94% (inactive).

For `O=C(Nc1ccc(Oc2ccccc2)cc1)c1ccco1`, the inhibition is 50.8% (active).

For the molecule `Cc1ccc2nsnc2c1S(=O)(=O)N1CCCC1C(=O)O` (stereo not drawn), the inhibition is 14.6% (inactive).

In the case of `Fc1ccc2cnc(-c3ccccc3)cc2c1`, the inhibition was 34.3% (inactive).

On to `N#Cc1ccc(OCc2nnc(-c3ccc([N+](=O)[O-])cc3)o2)cc1`, for which the inhibition was 20.8% (inactive).

On to `O=C1CSC(=S)N1c1ccc(O)cc1`, for which the inhibition was 81.7% (active).

Regarding `COc1ccc2[nH]c(C(=O)Nc3ccccc3Cl)cc2c1`, the inhibition is -3.34% (inactive).

As to `O=C(CSc1ccc(-c2ccccn2)nn1)Nc1ccccc1`, the inhibition was 25.6% (inactive).

As for `COC(=O)c1ccc(S(=O)(=O)N(CCO)Cc2ccccc2)n1C`, the inhibition was 4.79% (inactive).

Take `C#CCN1CC(C)/C(=N/O)CC1C` (stereo not drawn): the inhibition is 8.21% (inactive).

For the molecule `CCOc1ccc(C(O)Cc2nc3ccccc3n2C)cc1` (stereo not drawn), the inhibition is 32.1% (inactive).

For the molecule `CC1(C)CCSC(/C=C/c2ccccc2)=N1`, the inhibition was 85.7% (active).

As to `CCC(=O)c1cc(F)ccc1OCC(=O)Nc1ccc2c(c1)OCCO2`, the inhibition was 26.6% (inactive).

On to `O=S(=O)(c1ccc(Cl)cc1)c1nc(-c2ccco2)oc1N1CCCCC1`, for which the inhibition is 22.9% (inactive).

For the molecule `CCOc1cc(/C=N/NC(=O)OC)ccc1OCCSc1ccc(Cl)cc1`, the inhibition is 33.5% (inactive).

In the case of `CC(C)NC(=S)NN=C1CCCCCCCCCCC1`, the inhibition is 26.8% (inactive).

`S=C(Nc1cccc(Cl)c1)Nc1ccc2c(c1)OCCO2`: the inhibition was 15% (inactive).

`Cc1c(C(=O)N2CCCc3ccccc32)oc2ccccc12`: the inhibition was 51.5% (active).

Turning to `COc1ccc(S(=O)(=O)NCc2cccnc2)cc1NC(=O)c1ccc(C)cc1`, the inhibition was 9.95% (inactive).

As to `O=c1[nH]oc(O)c1-c1ncc(C(F)(F)F)cc1Cl`, the inhibition was 6.26% (inactive).

Turning to `COc1cc(NC(=O)c2cc([N+](=O)[O-])ccc2Br)ccc1NC(=O)c1ccco1`, the inhibition was 20.7% (inactive).

Consider `O=C(Nc1ccc2oc(-c3ccccc3F)nc2c1)c1ccco1`, for which the inhibition is 54.8% (active).

For `COc1ccccc1C1C(C#N)=C(N)Oc2c1c(-c1ccccc1)nn2-c1ccccc1` (stereo not drawn), the inhibition was 9.88% (inactive).

Consider `CC(C)(C)NC(=O)CN(C(=O)c1ccc(Cl)nc1)c1cccc2ccccc12`, for which the inhibition was 13.4% (inactive).

For `O=C(/C=C/c1ccco1)Nc1ccc(Oc2ccccc2)cc1`, the inhibition was 22.4% (inactive).

`C=CCn1c(SCC(N)=O)nnc1-c1cc2c(s1)CCC(CC)C2` (stereo not drawn): the inhibition was 4.35% (inactive).

With `Cc1cccc(N=C2SC(C)CN2C(=O)CN2C(=O)NC3(CCCC3)C2=O)c1` (stereo not drawn), the inhibition is -3.71% (inactive).

In the case of `CC1CC(C)CN(S(=O)(=O)c2cccc3nonc23)C1` (stereo not drawn), the inhibition was 25% (inactive).

For `COCCNC(=O)c1ccc2nc(Cc3ccc(OC)c(OC)c3)oc2c1`, the inhibition is 20.9% (inactive).

On to `COc1ccc(-c2n[nH]c3c2CN(C(=O)c2ccc(F)cc2)CC3)cc1`, for which the inhibition is 19% (inactive).

`CN(c1ccccc1)S(=O)(=O)c1ccc2[nH]c(=O)[nH]c2c1`: the inhibition is 25.4% (inactive).

Turning to `Cc1cc(C(=O)OCC(=O)Nc2nccs2)c2ccccc2n1`, the inhibition was 10.4% (inactive).

For the molecule `CC(NCc1nc2ccccc2n1C)C12CC3CC(CC(C3)C1)C2` (stereo not drawn), the inhibition was 30% (inactive).

With `COC(=O)c1cc(S(=O)(=O)NC2CCN(Cc3ccccc3)CC2)cn1C`, the inhibition was 11.4% (inactive).

For the molecule `CC(C)n1c(CN2CCN(Cc3ccccc3)CC2)nc2ccccc21`, the inhibition was 18.2% (inactive).

`CCNC(=O)c1cccc(NC(=O)C2CC(=O)N(CCc3ccccc3)C2)c1` (stereo not drawn): the inhibition was 0.384% (inactive).

Take `Cc1cccc(NC(=O)c2ccc([N+](=O)[O-])o2)c1`: the inhibition is -4.88% (inactive).

With `CC1CC2=C(CC1/C=N/NC(N)=S)C(C)(C)CCC2` (stereo not drawn), the inhibition was 68.6% (active).

Take `CN(Cc1nc2ccccc2s1)C(=O)c1ccc(F)cc1`: the inhibition was 14.9% (inactive).

Consider `Cc1ccc(-c2nnc(Nc3ccc(C(=O)N(C)C)cc3)c3ccccc23)cc1S(N)(=O)=O`, for which the inhibition was 15.1% (inactive).

On to `CC(C(=O)N=Nc1c(O)n(C)c2ccc(Br)cc12)n1cnc2ccccc2c1=O` (stereo not drawn), for which the inhibition is 7.45% (inactive).

For the molecule `COc1cc(C(=O)N2CCN(C)CC2)cc(OC)c1OC`, the inhibition was 9.48% (inactive).

With `CC(Oc1ccc2c(-c3ccccc3)cc(=O)oc2c1)C(=O)NC(Cc1c[nH]c2ccccc12)C(=O)O` (stereo not drawn), the inhibition was 18.5% (inactive).

Turning to `C/C(=N/OC(=O)c1ccc(Br)cc1)c1ccc(C)cc1`, the inhibition is 25.5% (inactive).

Regarding `COCCn1c(=O)[nH]c2cc(C(=O)NCc3cccnc3)ccc2c1=O`, the inhibition is -3.21% (inactive).

Turning to `CN(C)c1ccnc2sc(C(=O)c3ccccc3)c(N)c12`, the inhibition is 64.4% (active).

For the molecule `COC(=O)CN1C(=O)[C@H]2[C@@H](/C=C/c3ccccc3)N3C(=O)CN(CC4CC4)C(=O)[C@@]3(Cc3ccccc3)[C@H]2C1=O`, the inhibition was 1.91% (inactive).

`O=C(Nc1ccccc1Cl)/C(Cl)=C(\Cl)S(=O)c1ccccc1` (stereo not drawn): the inhibition was 67.4% (active).

`Cc1ccc(NC(=O)O/N=C/c2cccc([N+](=O)[O-])c2)cc1`: the inhibition was 18.6% (inactive).

In the case of `Cc1csc(NC(=S)Nc2cccc(Cl)c2)n1`, the inhibition is 53.8% (active).

Regarding `Cc1ccc(NS(=O)(=O)c2cccs2)cc1S(=O)(=O)N1CCCCCC1`, the inhibition was 8.88% (inactive).

`O=C(c1[nH]ncc1-c1ccc(Cl)cc1)C1CO1` (stereo not drawn): the inhibition was 2.92% (inactive).

Consider `CC(NC(=O)c1ccco1)C(=O)Nc1nc(-c2ccccn2)cs1` (stereo not drawn), for which the inhibition is 6.56% (inactive).

`CCN(CC)C(=O)c1sc2nc(-c3ccccc3)ccc2c1N`: the inhibition is 20.7% (inactive).
